From PubChem BioAssay (NCI)
This is part of a sample that, as a whole, favours compounds with a hit. Of some 83,000 tested, about 20% had one in any assay.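 96-well plates, one dose, 48 hours. Percent growth reported; active if below 10.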 Unmarked numbers belong to inactive results. Activity calls are given as the source filed them.

Experiments:
Assay in all cases: NCI-60 one-dose screen, 48 h (100 = growth as untreated, 0 = no growth, -100 = all killed)
Conditions in all cases: 10 µM unless noted
[1] = system: HCT-15 colon
[2] = system: HT29 colon
[3] = system: SNB-75 CNS
[4] = system: SNB-19 CNS
[5] = system: U251 CNS
[6] = system: PC-3 prostate
[7] = system: UACC-62 melanoma
[8] = system: LOX IMVI melanoma
[9] = system: SK-MEL-28 melanoma
[10] = system: EKVX NSCLC
[11] = system: SN12C renal
[12] = system: UO-31 renal
[13] = system: TK-10 renal
[14] = system: ACHN renal
[15] = system: CAKI-1 renal
[16] = system: CCRF-CEM leukemia
[17] = system: MOLT-4 leukemia
[18] = system: SK-MEL-5 melanoma
[19] = system: SK-MEL-2 melanoma
[20] = system: A498 renal

| SMILES | growth [1] | growth [2] | growth [3] | growth [4] | growth [5] | growth [6] | growth [7] [%] | growth [8] | growth [9] | growth [10] | growth [11] | growth [12] | growth [13] | growth [14] | growth [15] | growth [16] | growth [17] | growth [18] | growth [19] | growth [20] |
| --- | --- | --- | --- | --- | --- | --- | --- | --- | --- | --- | --- | --- | --- | --- | --- | --- | --- | --- | --- | --- |
| Cc1ccc2c(c1)C(=O)/C(=C/c1cccc(F)c1)S2 | 100% | 104% | 106% | 96.9% | 101% | 86.4% | 83.7 | 114% | 101% | 98.5% | 101% | 88.4% | 123% | 102% | 85.8% | 104% | 106% | – | – | – |
| C#CCn1cccc1CNc1ccc(OC)cc1 | -79.2% (active) | -50.4% (active) | -79.9% (active) | -90.1% (active) | -74.6% (active) | -93.3% (active) | – | -84.8% (active) | – | -83% (active) | -84.3% (active) | -95.4% (active) | -77.7% (active) | -95% (active) | -87.6% (active) | -43.6% (active) | -29.5% (active) | -6.24% (active) | -14.1% (active) | 53.8% |
| Cc1cc(C)cc(C(=O)Nc2cccc(C#Cc3cccc4[nH]nc(N)c34)c2)c1 | 33.8% | 41.7% | 40.3% | 99.5% | 72.2% | 33.6% | 60.5 | 43.2% | 72% | 89.3% | 71.5% | 62.2% | 92.9% | 56.2% | 55.3% | 30.5% | 27% | – | – | – |
| Cc1ccc2sc3c(c2c1)OC(N)=C(C#N)C3c1cccc(F)c1 (stereo not drawn) | 6.97% (active) | -19.6% (active) | -0.701% (active) | 35% | 2.42% (active) | 9.24% (active) | 18.3 | 8.96% (active) | 51.3% | 44.6% | 10.4% | 25.9% | 36.1% | 20.6% | 16.5% | 16.1% | 17.5% | – | – | – |
| NC(N)=Nc1ccc(Oc2cccc(NC(N)=Nc3ccc(I)cc3F)c2)cn1 | 87.4% | 31.8% | 77.5% | 26.3% | 46.1% | 28.1% | – | 12.8% | 71.9% | 63% | 39.4% | 83.8% | 71.3% | 94.9% | – | 43.2% | 42.8% | 48.8% | 86.8% | 49% |
| CCC1=Cc2cc(OC)ccc2OC12C=Cc1cc(OC)ccc1O2 (stereo not drawn) | 14.7% | -9.52% (active) | 24.5% | 20.8% | 28.7% | 31.6% | – | -5.73% (active) | 56.6% | 46.2% | 34.8% | 53% | 100% | 45% | – | 10.9% | 11% | 16.8% | 52.5% | 3.41% (active) |
| N#Cc1c(NC(=O)c2cccc(C(F)(F)F)c2F)sc2c1CCC(=O)C2 | -49.6% (active) | 4.38% (active) | -66.3% (active) | 15.4% | 0.119% (active) | -43.9% (active) | – | -8.55% (active) | -71.8% (active) | 5.47% (active) | 7.61% (active) | -99.7% (active) | 24.1% | -95.5% (active) | -83.5% (active) | 7.8% (active) | -0.731% (active) | -91.1% (active) | – | -8.37% (active) |
